Sampled rows, rich in hits. Any-hit rate of the full collection: about 3.5%.
Pf apPOL block = Pf-apPOL DNA polymerase inhibition. Recombinant Pf-apPOL, molecular beacon fluorescence, 1.5 h. inhibition, % at 10 µM. hit rate 0.25% among 210,000
mHTT CaM bind = mHTT-calmodulin interaction abrogation | hit rate 3.6% among 190,000 | AID 1671202 | AlphaScreen His-mHTT/GST-CaM binding, luminescence | inhibition, % at 15 µM
Of the large screens only hits and unclear results are named; the others gave an inactive call. Cut-off read from the data, not from the text of the source: active = inhibition above about 50%; inactive = the rest.

CCOc1ccc(-c2n[nH]c(C)c2-c2ccc(F)cc2)c(O)c1	none
CCC(=O)N1CCCC1c1nc2cc(-c3cccc(F)c3)ccc2o1 (stereo not drawn)	none
NS(=O)(=O)c1ccc(Nc2nc(-c3ccc(Cl)c(Cl)c3)cs2)cc1	mHTT CaM bind 100
COc1ccc(N2CC(c3nnc(NC(=O)Cc4cccs4)o3)CC2=O)cc1 (stereo not drawn)	mHTT CaM bind 65
CCc1c(C)[nH]n(-c2nn[nH]n2)c1=O	mHTT CaM bind 100 (no result: Pf apPOL block)
Cc1nnsc1C(=O)N1CCN(Cc2nc3ccccc3[nH]2)CC1	none
O=C(COc1nsnc1N1CCCCC1)Nc1ccc(Br)cc1	mHTT CaM bind 51
Cc1cccc(-c2noc(C3CCCN3C(=O)COc3ccc(Cl)cc3C)n2)c1 (stereo not drawn)	mHTT CaM bind 76
COc1cccc(C(=O)N2CCc3c(c(COCc4ccc(Cl)cc4)nn3C)C2)c1	none
COC(=O)c1cc(Br)cc2ccccc12	Pf apPOL block 64
COc1ccc(CCNC(=O)CSc2nc3c(cnn3-c3ccccc3)c(=O)[nH]2)cc1OC	none
COc1ccc(CN(CCC2(Cc3ccccc3)CCOC(C)(C)C2)C(C)=O)cc1 (stereo not drawn)	none
Cn1c(=O)c2c(nc(NC3CCCCC3)n2Cc2ccc(Cl)cc2)n(C)c1=O	none
O=C(Nc1ccc2c(N3CCOCC3)ncnc2c1)c1cccc(F)c1	none
CC(Oc1ccccc1)C(=O)N[C@@H]1C(=O)N2[C@@H]1SC(C)(C)[C@@H]2C(=O)OCc1ccccc1 (stereo partly drawn)	none
CCOc1ccc(N2C(=O)CSC2c2cccc([N+](=O)[O-])c2)cc1 (stereo not drawn)	none
CC(=O)NC(c1cccs1)c1ccc2cccnc2c1O (stereo not drawn)	mHTT CaM bind 100
O=C(Nc1cccc(F)c1)C1CC(=O)N(CCc2c[nH]c3ccc(Cl)cc23)C1 (stereo not drawn)	mHTT CaM bind 66
Nc1ccc(Nc2ccc(N)cc2S(=O)(=O)O)cc1	mHTT CaM bind 97 (no result: Pf apPOL block)
CC(=O)c1ccc2[nH]c3ccccc3c2c1	none
COc1ccc(-c2nc3ccccc3c(=O)n2CC(=O)Nc2ccc(C)c(Cl)c2)cc1OC	none
C/C=C/COc1nc2c(c(=O)n(C)c(=O)n2C)n1C	none
Nc1ccc2[nH]c3c(c2c1)CCCC3	mHTT CaM bind 68 (no result: Pf apPOL block)
CC(C)CC(C(O)=C(C#N)c1nc2ccccc2[nH]1)N1C(=O)c2ccccc2C1=O (stereo not drawn)	mHTT CaM bind 92
Cc1ccc2[nH]cc(CCN3CC(C(=O)Nc4ccc(C)c(Cl)c4)CC3=O)c2c1 (stereo not drawn)	mHTT CaM bind 86
Cc1ccc(/C=C2\SC(=O)N(CNc3ccc(Br)cc3)C2=O)o1	none
COc1ccc(C)c2c1NC(c1ccc(Br)cc1)C1CC=CC21 (stereo not drawn)	mHTT CaM bind 72.0
CN(C)c1ccc(Nc2c([N+](=O)[O-])c(=O)oc3ccccc23)cc1	none
O=C(Nc1c2c(nn1-c1cccc(Cl)c1)CSC2)c1ccc(Br)o1	none
O=C(CSc1nc2ccccc2[nH]1)c1ccc2c(c1)OCO2	none
CN1CCc2cc(C(CNC(=O)Cn3c(=O)oc4ccccc43)N3CCOCC3)ccc21 (stereo not drawn)	none
CSc1cccc(NC(=O)C(C)N(c2ccccc2)S(C)(=O)=O)c1 (stereo not drawn)	none
COCCNC(=O)c1cnn2c(C)c(Cc3cccc(Br)c3)c(C)nc12	mHTT CaM bind 63.0
CN1CCN(C(=O)CN2C(=O)/C(=C/c3ccc(C(F)(F)F)cc3)Sc3ccccc32)CC1	mHTT CaM bind 51
COc1ccc(Nc2ncc3c(n2)CCN(Cc2ccc4c(c2)OCCO4)C3)c(OC)c1	none
CS(=O)(=O)c1ccc(Sc2cccc3cccnc23)c([N+](=O)[O-])c1	none
Cc1ccc(C)c(CNc2ccc3[nH]ncc3c2)c1	mHTT CaM bind 74.9
CCCC(=O)Nc1ccccc1NC(=O)Cc1ccccc1[N+](=O)[O-]	none
Cc1cccc(C(C)C)c1NC(=O)c1ccc(Br)o1	none
O=C1N=c2ccc(Br)cc2=C1c1sc(=O)n(-c2ccccc2)c1O	none
COc1ccc(OCCNC(=O)c2ccccc2[N+](=O)[O-])cc1	none
COc1ccc(C=C2Oc3c(ccc4c3CN(CCN3CCOCC3)CO4)C2=O)cc1OC	mHTT CaM bind 62
COCCn1cc2c3c(cccc31)CN(C(=O)Cc1c(F)cccc1Cl)CC2	none
Cc1nnc(C)c2c(C)n(C(C)c3ccccc3)c(C)c12 (stereo not drawn)	mHTT CaM bind 74
Cc1ccc(Nc2ncnc3c2cnn3Cc2ccccc2)cc1	none
COc1cc(C=C2SC(=S)N(c3ccc(C(=O)O)c(O)c3)C2=O)cc(OC)c1OC	none
CCc1cc(C(=O)NC2CC2)nc2cc(-c3ccsc3)nn12	none
CN1C(=O)CCc2cc(NC(=O)C3CCCC3)ccc21	none
CC(=O)C(N=Nc1cc2c(c([N+](=O)[O-])c1C)C(C)(C)CC2(C)C)=C(C)O	none (no result: mHTT CaM bind)
CN(C)C(=O)c1ccc2c(c1)N(S(=O)(=O)c1ccccc1)CC2	none
O=C1CCC[C@@H]2C=C[C@H](c3ccc(Br)cc3)[C@H]3CCN1[C@@H]32	mHTT CaM bind 52
CNC(=O)C(=O)Nc1ccc(C)c(F)c1	none
CCc1ccc(C2Nc3ccccc3C(=O)N2c2ccc(NC(C)=O)cc2)cc1 (stereo not drawn)	none
COc1cc(CNc2cccc(Cl)c2C)cc(OC)c1OC	none
CC12c3ccccc3C(C)(c3ccccc31)C1C(=O)N(Cc3ccccc3)C(=O)C12 (stereo not drawn)	none
CN(C)CC(O)COc1ccccc1 (stereo not drawn)	none
Cc1ccc(S(=O)(=O)N2CCC(=O)N([C@H](COCc3ccc(C(F)(F)F)cc3)Cc3ccccc3)CC2)cc1	none
O=C1CSC(c2ccc(Br)cc2)N1Cc1ccco1 (stereo not drawn)	none
CCS(=O)(=O)CCSc1nc(C)cc(C)n1	Pf apPOL block 51
N#Cc1c(C(F)(F)F)cc(-c2ccccc2)nc1SCC(N)=O	Pf apPOL block 65
O=C(Nc1ccc2c(N3CCCC3)ncnc2c1)c1cccc(Br)c1	none
O=C1S/C(=C\c2ccccc2F)C(=O)N1CNc1cccc(F)c1	none
COc1ccc2nc(NC(=O)C3CC(=O)N(CCc4c[nH]c5ccc(C)cc45)C3)sc2c1 (stereo not drawn)	mHTT CaM bind 85
Cc1ccc(N=C2C(=O)Nc3cc(Br)c(C)cc32)cc1	mHTT CaM bind 55
O=C(COc1ccc(F)cc1)N(CCc1cccs1)C1CC1	none
Cc1c(C(=O)O)c(-c2ccccc2)nn1-c1ccccc1	none
Cn1ccnc1Sc1cc(N2CCOCC2)ccc1[N+](=O)[O-]	none
O=C1C(Nc2ccc(F)c(F)c2)=C(N2CCOCC2)C(=O)c2ccccc21	none
COc1cccc(-c2nc(C3CCN(C(=O)c4cccc(C)c4)CC3)no2)c1	none
O=C(Cc1c(C(=O)O)[nH]c2ccc(Cl)cc12)NC1CC1	none
